Autophagy mod: alters autophagy in cells; MEF GFP-LC3 puncta imaging; test concentration mostly 10 µM; calls only at 10 µM (by protocol); 190,000 tested, 0.98% active; AID 463193;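 active = percentage of spot-positive cells more than 3 SD above its plate mean, without a fluorescence outlier flag or 80% toxicity; inconclusive = no clear call, values can overlap the other calls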;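 also: spot-positive cell cutoff set from DMSO-treated cells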
L major viab: Leishmania major promastigote growth inhibition. Leishmania major promastigotes, resazurin fluorescence viability. inhibition, % at 10 µM. 200,000 tested, 9% active. AID 1063; in the data active = inhibition above about 50%;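 also: promastigotes grown with compound for 44 hours at 28 °C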
Insulin prom up: MIN6 insulin promoter up-regulation; 190,000 tested, 0.3% active; AID 1625; z-score at 5 µM; MIN6 insulin promoter-GFP reporter, high-content imaging; hits give high values;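 active = z-score above 3 at 5 µM with at least 500 cells counted in the well; inconclusive = wells under 500 cells, flagged as cytotoxic or low count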
INS promoter inh: TRM-6 insulin promoter activity inhibition | TRM-6 cells (human fetal islet line), insulin promoter-eGFP reporter, imaging; reporter expression induced with tamoxifen | inhibition, % at 2 µM | 130,000 tested, 0.9% active | AID 1273;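 active = inhibition above the mean plus 3 SD, with well images judged a real hit on visual review, cut at about 60% in these data, passing the limit was not always enough; inconclusive = inhibition over the cutoff but images rejected on review; inactive = inhibition not above the cutoff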
WT yeast gro inh: growth inhibition of WT yeast, mitochondrial fusion screen. mitochondrial fusion phenotypic screen, WT strain. inhibition, % at 10 µM. 190,000 tested, 2.1% active. AID 1362; in the data active = inhibition above about 58%; tested in S. cerevisiae
* = called active by the depositor; i = inactive; ? = inconclusive; . = not tested or not shown; + = active, no number. Rows were chosen to be rich in hits. Some 11% of all compounds tested hit in one or more screens of this group.

SMILES	Autophagy mod	L major viab	Insulin prom up	INS promoter inh	WT yeast gro inh
CCCCCOC(=O)CC(C(=O)OCCCCC)N1CCCCC1 (configuration not stated)	i	0	-0.87	60	30
O=C(O)CCC(=O)Nc1ccccc1C(=O)NCCc1ccccc1	i	56*	-0.1	-31	-14
CCOC(=O)c1sc(/S(C)=N\S(=O)(=O)c2cccc(Cl)c2)c2c1CCC=C2 (configuration not stated)	.	.	0.65	.	.
CCCNC(=S)N1CCN(C(c2ccccc2)c2ccccc2)CC1	i	36	0.15	26	69*
Cc1ccc(N2C(=O)N(CC(=O)Nc3ccc(C)c(C)c3[N+](=O)[O-])C(=O)C2C)cc1 (configuration not stated)	i	0	0	.	-12
CCOC(=O)C1(Cc2ccccc2)CCCN(Cc2ccc(OCC)c(CO)c2)C1 (configuration not stated)	i	2	.	-15	11
Cn1nc(-c2ccc(C(=O)NCCO)cc2)c2ccccc2c1=O	.	.	-0.02	.	.
Cc1nc([N+](=O)[O-])c(Br)n1CC(=O)c1ccc(Br)cc1	i	98*	0.01	45	34
CC(C)CCn1c(N)c(S(=O)(=O)c2cccs2)c2nc3ccccc3nc21	i	70*	-1.1	2	-4
COc1cc(NC(=S)N2CCN(C/C=C/c3ccccc3)CC2)cc(OC)c1	i	41	-0.27	-6	14
O=C(Nc1nc(-c2ccc(S(=O)(=O)N3CCCC3)cc2)cs1)C1COc2ccccc2O1 (configuration not stated)	i	84*	.	31	25
CC(=O)Nc1nc2ccccc2n1Cc1ccccc1Cl	.	.	0.22	.	.
O=C(Nc1ncc(Cc2ccc(SC(F)F)cc2)s1)c1ccc(OC(F)F)cc1	i	-4	0.51	-157	4
Cc1ccc(C)c(-n2cc(CNCCc3cnccn3)c(-c3ccccc3)n2)c1	i	24	-0.52	.	7
COc1cccc(NC(=O)CSC2=C(C#N)C(c3ccco3)C3=C(CCCC3=O)N2)c1 (configuration not stated)	+	4	0.1	.	0
CCOc1ccc(C(=O)NCC(c2cccs2)N(C)C)cc1OCC (configuration not stated)	i	2	-0.39	41	2
CCOc1ccccc1C(=O)N[C@H](C(=O)Nc1cc(S(=O)(=O)N(C)C)ccc1OC)C(C)C	i	5	-0.28	.	0
C=CCN(CC=C)CC(O)CN(c1cc([N+](=O)[O-])ccc1OC)S(=O)(=O)c1ccccc1 (configuration not stated)	i	64*	1.1	-10	-22
CCOc1ccc(NC(=O)C2CCCN(S(=O)(=O)c3cccc4nsnc34)C2)cc1 (configuration not stated)	i	-6	-0.61	27	9
COc1cc(C(c2c(C)[nH][nH]c2=O)c2c(C)[nH][nH]c2=O)ccc1OC(=O)c1cccc([N+](=O)[O-])c1	i	6	-0.69	9	16
CC[N+](C)(CC)CC(O)COCC1COc2ccccc2O1 (configuration not stated)	i	-4	-0.08	.	12
C[C@@H](C(=O)N1CCNCC1)n1cc(CCCN=C(N)N)nn1	i	0	1.2	.	-3
Cc1sc2nc(CN3CCOCC3)nc(NCCc3ccccc3)c2c1C	i	27	.	-65	25
C=CCOc1nc2c(c(=O)n(C)c(=O)n2C)n1Cc1c(Cl)cccc1Cl	i	64*	-0.66	36	-1
COC(=O)c1c(N2C(=O)CC(Sc3ccccc3C(=O)O)C2=O)sc2c1CCCC2 (configuration not stated)	i	-8	0.57	33	13
SMILES	Autophagy mod	L major viab	Insulin prom up	INS promoter inh	WT yeast gro inh
O=C(Nc1ccc(Cl)cc1)Nc1nnc(-c2ccncc2)s1	i	44	-0.31	.	6
N=c1c2c(-c3ccccc3)c(-c3ccccc3)n(Cc3ccco3)c2ncn1CCCN1CCOCC1	i	100*	-1.2	.	7
CCOc1ccc2nc(NC(=O)CN3CCC(n4nnc5cc(C(F)(F)F)ccc54)CC3)sc2c1	i	16	-1.9	77*	28
CC1(C)C2C(Cl)(Cl)C2(C)c2ccccc2N1C=O (configuration not stated)	.	.	0.22	.	.
COc1cc([N+](=O)[O-])ccc1-c1ccc(/C=N/NC(N)=O)o1	.	.	3.3*	.	.
COc1ccc(NS(=O)(=O)c2ccc(S(=O)(=O)N3CCCC3)cc2)cc1Cl	i	4	.	.	-20
CC(Cl)C(=O)NNc1cccc(Cl)n1 (configuration not stated)	i	-8	-0.8	-3	58*
Clc1ccc(C[n+]2cc(-c3ccccc3)n3c2CCC3)cc1Cl	i	99*	0.12	.	1
CN(c1cccc(Cl)c1)S(=O)(=O)c1cccc(C(=O)Nc2ccc3c(c2)CCC3)c1	i	95*	-0.43	-17	-21
CCC(C)C1C(C#N)=C(N)Oc2n[nH]c(C)c21 (configuration not stated)	i	67*	0.12	.	-4
CSc1ccccc1NC(=O)CN(c1ccccc1Br)S(C)(=O)=O	i	47	0.8	-32	-6
c1ccc(-c2noc(-c3ccncc3)n2)nc1	i	-2	0.41	-61	1
COCc1cc(C)nc(Nc2ccccc2C)c1C#N	i	3	3.3*	-408	1
Cc1cccc(CSCc2ccc(C(=O)NCC3CCCO3)o2)c1 (configuration not stated)	i	-7	-0.49	-27	-4
C[C@H](N=C1NS(=O)(=O)c2ccccc21)C(=O)OCc1cc([N+](=O)[O-])cc2c1OCOC2	.	.	-0.68	.	.
O=C(NCC(c1cccnc1)N1CCN(c2ccccc2)CC1)OCc1ccccc1 (configuration not stated)	i	96*	-0.2	-76	11
Clc1ccc(OCCN2CCCCC2)cc1Cl	i	79*	-0.02	-8	23
CN1CCN(CC(=O)Nc2ccc(Oc3ccccc3)cc2)CC1	i	38	0.7	50	14
O=C(CSc1c2c(nc3cc(Cl)ccc13)CCCC2)NCCN1CCOCC1	i	59*	.	36	-4
CCOCC(=O)Nc1cc(C(=O)OC)cc(C(=O)OC)c1	i	1	0.33	-7	15
CCOC(=O)C1CCN(c2nc3ccccc3nc2C(C#N)C(=O)OC(C)C)CC1 (configuration not stated)	+	14	-0.31	-4	0
O=C(NCc1ccncc1)C(=O)NCC(c1ccco1)N1CCN(c2ccc(F)cc2)CC1 (configuration not stated)	i	55*	1.1	-10	18
Oc1cccc(/C=N/NC(=S)Nc2cccnc2)c1O	i	99*	-2	-43	7
Cc1ccccc1/C=N/Nc1ccnc2cc(Cl)ccc12	i	98*	-0.27	80*	98
CCNS(=O)(=O)c1ccc(CCC(=O)NCc2ccccc2)cc1	i	-3	0.1	7	3
SMILES	Autophagy mod	L major viab	Insulin prom up	INS promoter inh	WT yeast gro inh
CSc1ccccc1NC(=O)COc1ccc(S(=O)(=O)N2CCCC2)cc1	i	0	0.68	21	16
CCOC(=O)c1ccc(NC(=O)c2ccccc2[N+](=O)[O-])cc1	i	2	-0.82	-3	2
COc1ccc(-c2nnc(SCc3cc(C)cc(C)c3)o2)cc1	i	2	-0.7	.	64*
COc1ccc(-c2nnc(NC(=O)c3ccc(F)cc3)o2)cc1	i	98*	.	.	66
CCc1nnc(NC(=O)c2ccc(S(=O)(=O)N3CCCc4ccccc43)cc2)o1	i	99*	-0.82	0	70*
CCOC(=O)c1cnn(-c2cc(C)nc3c(-c4ccccc4)cnn23)c1N	i	4	3.6*	-17	-30
CC(=O)CC(=O)Nc1ccc(Nc2ccccc2)cc1	i	-4	0.43	13	-24
Cc1cc(C)nc(Nc2nc3ccccc3o2)n1	.	.	-0.44	.	.
CCOC(=O)c1c(NC(=O)CSc2nnc(-c3c[nH]c4ccccc34)n2CC)sc2c1CCCC2	i	55*	-1.4	-2	7
